Screening data as filed in PubChem.
Most compounds without a hit are left out; they make up all but 3.4% or so of the library.
FBW7 act – activators of human E3 ligase FBW7; 0.13% of 650,000 active; Q969H0; normalized activity (activation), % at 26.1 µM; AlphaScreen FBW7–phospho-cyclin E peptide binding, activator screen; in the data active means normalized activity above about 1.9%;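 further: purified mutant Fbw7 with reduced substrate affinity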
Target sequence (Q969H0 whole entry, looked up): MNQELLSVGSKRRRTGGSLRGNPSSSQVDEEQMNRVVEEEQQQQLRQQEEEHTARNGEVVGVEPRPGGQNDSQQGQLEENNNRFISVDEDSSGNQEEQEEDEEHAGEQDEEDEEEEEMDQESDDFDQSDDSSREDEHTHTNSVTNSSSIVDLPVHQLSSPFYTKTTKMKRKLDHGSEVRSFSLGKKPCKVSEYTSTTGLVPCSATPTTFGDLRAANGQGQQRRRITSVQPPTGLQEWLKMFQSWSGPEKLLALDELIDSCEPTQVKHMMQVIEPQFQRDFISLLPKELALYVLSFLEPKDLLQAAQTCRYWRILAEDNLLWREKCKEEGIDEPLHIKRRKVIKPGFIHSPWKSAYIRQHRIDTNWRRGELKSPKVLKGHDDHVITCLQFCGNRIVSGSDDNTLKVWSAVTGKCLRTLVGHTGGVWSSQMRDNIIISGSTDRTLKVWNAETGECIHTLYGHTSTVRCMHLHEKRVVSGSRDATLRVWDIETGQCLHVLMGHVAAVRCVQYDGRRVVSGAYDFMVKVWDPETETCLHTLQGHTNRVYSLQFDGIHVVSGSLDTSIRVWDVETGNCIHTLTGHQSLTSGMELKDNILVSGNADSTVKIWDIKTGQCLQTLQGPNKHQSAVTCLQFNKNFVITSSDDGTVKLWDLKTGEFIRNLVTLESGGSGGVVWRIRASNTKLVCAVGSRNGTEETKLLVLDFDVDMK
GPR151 ag – activates the human receptor GPR151 | AID 1508602 | activation, % at 11.2 µM | 1% of 650,000 active | PathHunter beta-arrestin GPR151 cells, luminescence | Q8TDV0; in the data active means activation above about 4.9%;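 further: 0% = median of compound wells and 100% = cells with positive control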
MITF inh – human MITF inhibition, primary screen; 0.91% of 650,000 active; AID 1259374; inhibition, % at 2.6 µM; O75030; AlphaScreen MITF homodimerization, bead proximity signal; in the data active means inhibition above about 50%;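 further: 0% = vehicle wells with protein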
TEAD-YAP inh – TEAD-YAP interaction inhibition | HEK-TIYL cells, TEAD-Gal4/YAP UAS-luciferase luminescence | inhibition, % at 9.12 µM | 1.4% of 640,000 active | AID 1259422; in the data active means inhibition above about 32%;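 further: 0% = median of test compound wells and 100% = reference inhibitor wells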
* hit, by the source's call.

`CC(C)c1ccc(NC(=O)c2cccnc2Cl)cc1` gave FBW7 act 0, GPR151 ag 0, MITF inh -4 and TEAD-YAP inh -28.
`CN1C(=O)C(=C/C=C/c2ccco2)C(=O)N(C)C1=S` gave FBW7 act 0, GPR151 ag -1, MITF inh 77* and TEAD-YAP inh 2.
Screening CCOC(=O)c1ccc(NC(=O)CN2C(=O)C3C4C=CC(C4)C3C2=O)cc1 (stereo not drawn) returned FBW7 act 0, GPR151 ag -2, MITF inh 25 and TEAD-YAP inh -8.
For CCN1CCN(C2=CC(=[N+]3CCCC3)CC(C)(C)C2)CC1 the results were FBW7 act 0, GPR151 ag 2, MITF inh -8 and TEAD-YAP inh 6.
N#CCn1c2c(c(=O)n3ncnc13)CCCC2 was read as FBW7 act 0, GPR151 ag 0, MITF inh 1 and TEAD-YAP inh 4.
For CCN(CC)S(=O)(=O)c1cccc(C(=O)N/N=C(\C)c2ccc(O)cc2O)c1 the results were FBW7 act 0, GPR151 ag 1, MITF inh -16 and TEAD-YAP inh -2.
For CCOc1cc(N2CCOCC2)c(OCC)cc1NC(=O)c1cc(Cl)c(Cl)cc1C(=O)O the results were FBW7 act 0, GPR151 ag -1, MITF inh 70* and TEAD-YAP inh 18.
Screening OCCN1CCN(c2ncnc3c2c(-c2ccccc2)cn3-c2ccc(Cl)cc2)CC1 returned FBW7 act 0, GPR151 ag 0, MITF inh -4 and TEAD-YAP inh -3.
For COc1ccc(CC2(CCC(=O)NC(C)c3nccs3)CCC(=O)N2)c2ccccc12 (stereo not drawn) the results were FBW7 act 0, GPR151 ag 0, MITF inh 1 and TEAD-YAP inh 3.
OC[C@@H]1CCCN1c1ccnc2c(-c3cc4ccccc4o3)cnn12 was read as FBW7 act 0, GPR151 ag -4, MITF inh -6 and TEAD-YAP inh 44*.
`Oc1ccc2nc(-c3ccccc3)oc2c1` gave FBW7 act 1, GPR151 ag -6, MITF inh 5 and TEAD-YAP inh 70*.
`CC(C)n1cnc2c(NC3CCN(Cc4ccccc4)CC3)nc(Nc3ccccc3)nc21` gave FBW7 act 0, GPR151 ag 0, MITF inh 8 and TEAD-YAP inh 15.
`Oc1c(C(c2ccccc2Cl)N2CCOCC2)ccc2cccnc12` (stereo not drawn) gave FBW7 act 0, GPR151 ag -1, MITF inh 62* and TEAD-YAP inh 84*.
For CCOC(=O)c1ccc(NC(=O)CSc2nc3c(sc(=S)n3Cc3ccco3)c(=O)n2-c2ccccc2)cc1 the results were FBW7 act 0, GPR151 ag 0, MITF inh -3 and TEAD-YAP inh 8.
`CCOC(=O)c1ccc(NC2SC(=O)N(c3ccc(C)cc3)C2=O)cc1` (stereo not drawn) gave FBW7 act 0, GPR151 ag -2, MITF inh -8 and TEAD-YAP inh -7.
`CCCc1nnc(SCc2ccc(Cl)cc2)n1N` gave FBW7 act 0, GPR151 ag 1, MITF inh -4 and TEAD-YAP inh -1.
`Nc1ccc(N2CCCCC2)cc1N1CCCCC1` gave FBW7 act -1, GPR151 ag 0, MITF inh 39 and TEAD-YAP inh 72*.
Screening COc1ccccc1CCN1C(=O)CCC1CCNCc1ccccc1 (stereo not drawn) returned FBW7 act 0, GPR151 ag -2, MITF inh -7 and TEAD-YAP inh -5.
Screening CCCCCNC(=O)c1ccc(Cn2c(SCC(=O)Nc3ccc(C)c(Cl)c3)nc3ccccc3c2=O)cc1 returned FBW7 act 0, GPR151 ag 1, MITF inh 2 and TEAD-YAP inh -6.
For c1ccc(CNc2ccnc(Nc3ccc(N4CCOCC4)cc3)c2)cc1 the results were FBW7 act -1, GPR151 ag 1, MITF inh 9 and TEAD-YAP inh 34*.
Screening C=CCNC(=O)C(C)N(c1ccc(C)cc1)S(C)(=O)=O (stereo not drawn) returned FBW7 act 0, GPR151 ag -2, MITF inh 0 and TEAD-YAP inh 5.
OCc1ccc(-c2cnc3ccc(NCc4ccc5c(c4)OCO5)nn23)cc1 was read as FBW7 act 1, GPR151 ag -1, MITF inh 11 and TEAD-YAP inh 58*.
For C/C(=N\NC(=O)c1cc(-c2cccnc2)nc2ccccc12)c1ccccc1O the results were FBW7 act 0, GPR151 ag 2, MITF inh 6 and TEAD-YAP inh 41*.
`O=C(NCCC12CC3CC(CC(C3)C1)C2)c1cc([N+](=O)[O-])ccc1Cl` gave FBW7 act 0, GPR151 ag -1, MITF inh 8 and TEAD-YAP inh 46*.
`O=C(O)C1(NCc2ccc(F)cc2)CCCCC1` gave FBW7 act 0, GPR151 ag -1, MITF inh -2 and TEAD-YAP inh 5.
`CC(=O)Oc1cc(N2CCOCC2)c(OC(C)=O)c2c1C(=O)c1ccccc1C2=O` gave FBW7 act -1, GPR151 ag -1, MITF inh 25 and TEAD-YAP inh 64*.
For CCN1CCN(c2c(Cl)cccc2NC(=O)c2cccc3ccccc23)CC1 the results were FBW7 act 0, GPR151 ag 2, MITF inh 8 and TEAD-YAP inh 35*.
CCOc1ccc(NCC(=O)N/N=C/c2cc(OC)ccc2O)cc1 was read as FBW7 act 0, GPR151 ag 2, MITF inh 2 and TEAD-YAP inh 13.
Screening Oc1ccc(CCNc2ccnc(Nc3ccc(C(F)(F)F)cc3)n2)cc1 returned FBW7 act 0, GPR151 ag 2, MITF inh -7 and TEAD-YAP inh 1.
For CCC(CO)Nc1ccc2ncc(-c3ccco3)n2n1 (stereo not drawn) the results were FBW7 act 0, GPR151 ag 0, MITF inh 20 and TEAD-YAP inh 33*.
For Cc1ncn(-c2ccc(Nc3nccc(Nc4ccccc4-c4ccn[nH]4)n3)cc2)n1 the results were FBW7 act 0, GPR151 ag 2, MITF inh 1 and TEAD-YAP inh 64*.
Screening CCC(=O)NC(c1ccccc1OC)c1ccc2cccnc2c1O (stereo not drawn) returned FBW7 act -2, GPR151 ag 1, MITF inh 43 and TEAD-YAP inh 44*.
CCCCOc1ccc(C(=O)N2CCN(c3ccc(-n4nc(C)cc4C)nn3)CC2)cc1 was read as FBW7 act 0, GPR151 ag 0, MITF inh 4 and TEAD-YAP inh 9.
For COc1ccc(N2CCN(C(=O)c3sc4nc5ccc(OC)cc5cc4c3N)CC2)cc1 the results were FBW7 act 0, GPR151 ag 0, MITF inh 70* and TEAD-YAP inh -3.
COc1ccccc1N1CCN(c2ncc(C(=O)N3CCN(C)CC3)c3ccccc23)CC1 was read as FBW7 act 0, GPR151 ag 1, MITF inh 8 and TEAD-YAP inh 35*.
For Cc1c(C(=O)Nc2c(F)cccc2F)sc2ncnc(N3CCN(c4ccccn4)CC3)c12 the results were FBW7 act 0, GPR151 ag 1, MITF inh 0 and TEAD-YAP inh 0.
Screening O=C1c2ccccc2C(=O)C12OC(c1ccc(Br)cc1)C1(C(=O)c3ccccc3C1=O)C2c1ccc(F)cc1 (stereo not drawn) returned FBW7 act 0, GPR151 ag 0, MITF inh 63* and TEAD-YAP inh -5.
